Seven compounds from PubChem BioAssay (Tox21) can be followed below.

Several values for one entry are separate records, joined by “and”; a condition that tells them apart may be missing. Equal values may be shown once. Inconclusive results are not listed. A structure can be active in one record and inactive in another. Activity calls are given as the source filed them. Unless noted, the call rests on the fitted dose curve; in most records, active means well fitted curve in the direction sought with a large enough effect in the repeat runs; inconclusive means weak or mixed curves; inactive means no such curve, though single readings can be large; an effect the other way counts as inactive or inconclusive.

The nature of assay [1]: qHTS assay to identify small molecule agonists of the progesterone receptor (PR) signaling pathway - cell viability counter screen (AID 1346799; calls by dose curve; further: nearly all actives have a fitted effect of over 45% in size). An outline of the steps:
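Luminescence from CellTiter-Glo, added after the beta-lactamase FRET read in the same wells, gave cytotoxicity in PR-UAS-bla HEK293T cells treated with compounds for 16 hr at 37C.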
On the technique in general: qHTS replaces the single test concentration by a dilution series.

Assay [2] can be described thus: qHTS assay to identify small molecule antagonists of the TGF-beta/Smad signaling pathway - cell viability counter screen (AID 1346824). Further: nearly all actives have a fitted effect of over 50% in size. An outline of the steps: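 SBE-bla HEK 293T cells, incubated overnight, then compound plus 0.25 ng/mL TGF-beta1 (stock added) for 5 hr at 37 C. Viability was read in the same wells by CellTiter-Glo luminescence after 30 min at room temperature.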

The nature of assay [3]: qHTS assay to identify small molecule agonists of the TGF-beta/Smad signaling pathway - cell viability counter screen (AID 1346829). Further: top concentration of the series differs between compounds; nearly all actives have a fitted effect of over 45% in size. An outline of the steps: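 SBE-bla HEK 293T cells plated overnight, compound exposure 5 hr at 37 C. Viability read in the same wells by CellTiter-Glo luminescence after 30 min at room temperature, following the beta-lactamase read.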
The target in assay [4] is Thyrotropin-releasing hormone receptor (Homo sapiens) (UniProt P34981). Description: qHTS assay to identify small molecule antagonists of the thyrotropin-releasing hormone receptor (TRHR) signaling pathway (AID 1346877; active means well fitted inhibition curve with a large enough effect in the repeat runs, not every such curve was filed as active; further: series mostly up to about 51 µM). An outline of the steps:
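Overnight-plated (18 h, 37 °C) HEK293 cells expressing TRHR were dye-loaded 2 h, treated with compound, then stimulated with TRH at 1 nM final. Fluorescence intensity was captured every second for 3 min.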

For assay [5] the target is unchanged. Description: qHTS assay to identify small molecule agonists of the thyrotropin-releasing hormone receptor (TRHR) signaling pathway (AID 1346891; calls by dose curve; further: series mostly up to about 58 µM). The gist of the method:
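Intracellular calcium rise, read as fluorescence every second for 3 min, served as the agonist signal in dye-loaded HEK293 cells expressing TRHR; each compound ran at 15 concentrations in triplicate.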

The nature of assay [6]: Human pregnane X receptor (PXR) small molecule agonists, qHTS cell viability counter screen (AID 1346977). Further: nearly all actives have a fitted effect of over 50% in size. Further: potency means the concentration at half of the fitted maximal effect. An outline of the steps:
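PXR-Luc HepG2, 2,000 cells/well, 5% charcoal-stripped FBS; 5hr settle; cpd 24hr, 37C/5% CO2; CellTiter-Fluor at 23hr, read 1hr later (fluorescence).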

Assay [7] in a line: Caspase-3/7 induction in HepG2 cells by small molecules, qHTS assay (AID 1346978). Further: nearly all actives have a fitted effect of over 15% in size. An outline of the steps: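 Wild-type HepG2 cells, 2,000/well, settled 5 hr at 37 C and 5% CO2, then compound-treated for 17 hr; caspase-3/7 activity read by luminescent Caspase-Glo 3/7 after 30 min at room temperature.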
A short description of assay [8]: Caspase-3/7 induction in CHO-K1 cells by small molecules, qHTS assay (AID 1346980). Further: nearly all actives have a fitted effect of over 15% in size. An outline of the steps:
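Wild-type CHO-K1 cells exposed to compounds for 17hr at 37 C, 5% CO2. Caspase-3/7 activity then measured by Caspase-Glo 3/7 luminescence after 30min at room temperature.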

Assay [9] is described as follows: Caspase-3/7 induction in HepG2 cells by small molecules, qHTS cell viability counter screen (AID 1346981). Further: nearly all actives have a fitted effect of over 30% in size. Further: potency means the concentration at half of the fitted maximal effect. An outline of the steps: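 Treatment of HepG2 cells with DMSO-delivered compounds ran 16 hr at 37 C following a 5-hr pre-incubation of 2,000 cells/well. CellTiter-Fluor fluorescence, read after 1 hr, served as the viability measure in a qHTS format.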
The target of assay [10] is Nuclear receptor subfamily 1 group I member 2 (Homo sapiens) (UniProt O75469). Description: Human pregnane X receptor (PXR) small molecule agonists, qHTS assay (AID 1346982). Further: nearly all actives have a fitted effect of over 35% in size. Further: potency means the concentration at half of the fitted maximal effect. An outline of the steps: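 Stable HepG2 line reporting PXR-mediated CYP3A4 expression via luciferase. Treatment: 24 hr with compounds in DMSO at 37 C. Detection: ONE-Glo luminescence.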
Nuclear receptor subfamily 1 group I member 2 (Homo sapiens), sequence (O75469 whole entry, looked up): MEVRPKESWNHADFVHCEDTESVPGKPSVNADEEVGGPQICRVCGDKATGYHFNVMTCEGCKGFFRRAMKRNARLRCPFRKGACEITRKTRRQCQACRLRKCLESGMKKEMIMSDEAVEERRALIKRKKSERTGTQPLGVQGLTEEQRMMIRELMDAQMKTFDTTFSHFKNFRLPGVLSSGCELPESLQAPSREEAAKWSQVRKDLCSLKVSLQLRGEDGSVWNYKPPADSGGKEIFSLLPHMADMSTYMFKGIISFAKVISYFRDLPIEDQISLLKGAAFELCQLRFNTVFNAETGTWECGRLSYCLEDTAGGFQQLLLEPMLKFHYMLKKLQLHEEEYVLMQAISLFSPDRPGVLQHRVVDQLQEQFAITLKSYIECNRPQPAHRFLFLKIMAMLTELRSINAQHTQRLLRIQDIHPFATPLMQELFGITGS
In assay [11] the target is Nuclear receptor subfamily 1 group I member 2 (Rattus norvegicus) (UniProt Q9R1A7). Description: Rat pregnane X receptor (rPXR) activation by small molecules, qHTS assay (AID 1346983). Further: nearly all actives have a fitted effect of over 20% in size. The settings on record: rPXR luciferase reporter cells, One-Glo luminescence, 24 h; max activation: stronger effect = higher value. An outline of the steps: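 Cell-based rPXR activation assay: rPXR cells, 2,000 per well, rested 5hr at 37 C, then exposed to compounds in DMSO for 24 hr at 37 C. Luciferase activity read by One-Glo luminescence after 30 min at room temperature.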
Nuclear receptor subfamily 1 group I member 2 (Rattus norvegicus), sequence (Q9R1A7 whole entry, looked up): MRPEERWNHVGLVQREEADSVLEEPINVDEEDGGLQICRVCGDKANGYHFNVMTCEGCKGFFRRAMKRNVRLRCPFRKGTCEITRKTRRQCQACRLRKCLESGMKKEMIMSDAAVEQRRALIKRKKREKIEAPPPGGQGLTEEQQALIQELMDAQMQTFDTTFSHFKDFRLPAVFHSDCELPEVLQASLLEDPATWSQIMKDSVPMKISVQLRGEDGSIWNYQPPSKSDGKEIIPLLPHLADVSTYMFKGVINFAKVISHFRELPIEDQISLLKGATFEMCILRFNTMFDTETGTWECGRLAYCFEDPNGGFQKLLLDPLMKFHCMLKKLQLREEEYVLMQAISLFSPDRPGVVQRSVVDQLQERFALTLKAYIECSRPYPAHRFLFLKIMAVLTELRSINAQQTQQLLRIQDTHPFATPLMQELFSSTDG

Assay [12] has as its target Nuclear receptor subfamily 1 group I member 2 (Homo sapiens) (UniProt O75469). Description: Human pregnane X receptor (PXR) activation by small molecules, qHTS assay (AID 1346985). Further: nearly all actives have a fitted effect of over 40% in size. Further: potency means the concentration at half of the fitted maximal effect. An outline of the steps:
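DPX-2 cells (HepG2 co-transfected with a PXR response element and a CYP3A4-promoter luciferase construct) were seeded at 2,000 per well, rested 5 hr at 37C, then exposed to DMSO-dissolved compounds for 24 hr. Activation was read as luciferase luminescence.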

The target in assay [13] is Cytochrome P450 2D6 (Homo sapiens) (UniProt P10635). Description: Cytochrome P450 Family 2 Subfamily D Member 6 (CYP2D6) small molecule antagonists: luciferase reporter qHTS assay (AID 1671196). Further: series mostly up to about 120 µM; nearly all actives have a fitted effect of over 50% in size. An outline of the steps: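 Chemicals tested for interference with CYP2D6 activity; proluciferin substrate, NADPH regeneration, 1 h at room temperature, luminescent detection.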
Cytochrome P450 2D6 (Homo sapiens), sequence (P10635 whole entry, looked up): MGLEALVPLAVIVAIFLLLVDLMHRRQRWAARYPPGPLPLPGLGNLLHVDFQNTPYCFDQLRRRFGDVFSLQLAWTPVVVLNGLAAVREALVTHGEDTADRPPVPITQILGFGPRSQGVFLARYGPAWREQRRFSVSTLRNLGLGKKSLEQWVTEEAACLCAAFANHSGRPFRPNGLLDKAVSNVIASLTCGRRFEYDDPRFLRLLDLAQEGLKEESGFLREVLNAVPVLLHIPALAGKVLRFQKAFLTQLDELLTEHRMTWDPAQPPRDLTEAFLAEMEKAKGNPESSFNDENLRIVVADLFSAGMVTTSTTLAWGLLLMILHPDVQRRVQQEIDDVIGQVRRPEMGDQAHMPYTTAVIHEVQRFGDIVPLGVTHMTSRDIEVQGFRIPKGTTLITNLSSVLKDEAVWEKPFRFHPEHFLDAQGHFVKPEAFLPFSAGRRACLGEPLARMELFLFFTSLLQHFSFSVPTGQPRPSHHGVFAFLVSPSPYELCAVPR
Background: A reporter such as luciferase makes a cellular process visible.

The target in assay [14] is Cytochrome P450 1A2 (Homo sapiens) (UniProt P05177). The assay can be described thus: Cytochrome P450 Family 1 Subfamily A Member 2 (CYP1A2) small molecule antagonists: luciferase reporter qHTS assay (AID 1671199). Further: nearly all actives have a fitted effect of over 50% in size. Further: potency means the concentration at half of the fitted maximal effect. The gist of the method: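 Read-out is luminescence from luciferin detection reagent (20 min) proportional to CYP1A2 activity; compounds in DMSO preincubated 10 min with enzyme and proluciferin substrate, then NADPH regeneration solution, 1 h, room temperature.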
Cytochrome P450 1A2 (Homo sapiens), sequence (P05177 whole entry, looked up): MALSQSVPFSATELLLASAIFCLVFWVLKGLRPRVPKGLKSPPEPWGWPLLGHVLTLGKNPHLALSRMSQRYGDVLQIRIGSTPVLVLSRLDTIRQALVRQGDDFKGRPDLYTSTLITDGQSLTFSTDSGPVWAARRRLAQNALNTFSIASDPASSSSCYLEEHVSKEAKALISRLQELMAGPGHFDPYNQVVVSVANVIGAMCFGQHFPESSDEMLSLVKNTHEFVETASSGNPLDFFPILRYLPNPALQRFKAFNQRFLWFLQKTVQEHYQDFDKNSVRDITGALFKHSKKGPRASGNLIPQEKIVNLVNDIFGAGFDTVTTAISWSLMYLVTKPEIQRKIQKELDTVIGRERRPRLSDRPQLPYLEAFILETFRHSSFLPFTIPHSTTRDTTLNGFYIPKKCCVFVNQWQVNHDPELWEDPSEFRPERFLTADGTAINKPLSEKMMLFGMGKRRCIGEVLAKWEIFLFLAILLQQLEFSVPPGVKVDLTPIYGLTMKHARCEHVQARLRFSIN

In assay [15] the target is Voltage-gated inwardly rectifying potassium channel KCNH2 (Homo sapiens) (UniProt Q12809). Description: Human Ether-a-go-go-Related Gene (hERG) channel small molecule antagonists: fluorescence cell-based qHTS assay (AID 1671200). An outline of the steps: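 Channel function was assessed by thallium flux. Cells seeded the previous day and kept at 37 C took up FluxOR II dye over 1 h in the dark at room temperature, then sat another 10 min before stimulation.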
Voltage-gated inwardly rectifying potassium channel KCNH2 (Homo sapiens), sequence (Q12809 whole entry, looked up): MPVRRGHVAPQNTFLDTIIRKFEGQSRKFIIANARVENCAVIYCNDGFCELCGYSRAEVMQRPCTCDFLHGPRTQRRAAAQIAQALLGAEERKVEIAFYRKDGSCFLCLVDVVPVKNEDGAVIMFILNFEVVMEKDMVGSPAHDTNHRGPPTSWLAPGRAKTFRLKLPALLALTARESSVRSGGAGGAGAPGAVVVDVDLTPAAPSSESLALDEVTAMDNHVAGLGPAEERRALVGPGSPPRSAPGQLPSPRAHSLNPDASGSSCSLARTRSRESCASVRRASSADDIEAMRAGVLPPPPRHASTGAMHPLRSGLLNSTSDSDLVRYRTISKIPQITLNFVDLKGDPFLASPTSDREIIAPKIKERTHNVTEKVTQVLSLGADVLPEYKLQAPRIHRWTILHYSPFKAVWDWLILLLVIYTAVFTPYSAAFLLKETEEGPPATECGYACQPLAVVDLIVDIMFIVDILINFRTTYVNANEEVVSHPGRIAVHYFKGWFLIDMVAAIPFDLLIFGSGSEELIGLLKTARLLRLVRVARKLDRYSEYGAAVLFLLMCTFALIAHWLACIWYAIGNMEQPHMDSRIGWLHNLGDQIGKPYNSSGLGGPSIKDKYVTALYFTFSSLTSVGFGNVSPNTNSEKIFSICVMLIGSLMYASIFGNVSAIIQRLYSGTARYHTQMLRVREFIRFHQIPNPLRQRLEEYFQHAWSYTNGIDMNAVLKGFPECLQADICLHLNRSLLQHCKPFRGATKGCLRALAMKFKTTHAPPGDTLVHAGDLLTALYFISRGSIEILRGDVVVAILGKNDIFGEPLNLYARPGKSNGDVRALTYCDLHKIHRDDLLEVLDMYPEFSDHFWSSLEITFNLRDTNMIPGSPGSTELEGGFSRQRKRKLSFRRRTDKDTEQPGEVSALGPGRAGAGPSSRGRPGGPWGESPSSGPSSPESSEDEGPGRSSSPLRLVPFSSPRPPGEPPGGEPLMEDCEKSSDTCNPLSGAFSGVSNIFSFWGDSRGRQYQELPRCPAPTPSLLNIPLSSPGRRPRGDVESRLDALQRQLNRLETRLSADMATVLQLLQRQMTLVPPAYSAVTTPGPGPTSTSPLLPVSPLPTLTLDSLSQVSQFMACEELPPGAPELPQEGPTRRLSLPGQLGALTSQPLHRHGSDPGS
For orientation: The hERG channel carries a current that helps repolarise heart muscle cells.

Assay [16] concerns the target Cytochrome P450 2C19 (Homo sapiens) (UniProt P33261). Description: Cytochrome P450 Family 2 Subfamily C Member 19 (CYP2C19) small molecule antagonists: luciferase reporter qHTS assay (AID 1671197). Further: nearly all actives have a fitted effect of over 65% in size. Further: potency means the concentration at half of the fitted maximal effect. The gist of the method:
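P450-Glo CYP2C19 system: enzyme-substrate mix with compound 10 min at room temperature, then NADPH regeneration solution, 1 h at 37C. Proluciferin-to-luciferin conversion detected by luminescence after 20 min with detection reagent; ketoconazole as positive control.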

The target of assay [17] is Cytochrome P450 2C9 (Homo sapiens) (UniProt P11712). The assay can be described thus: Cytochrome P450 Family 2 Subfamily C Member 9 (CYP2C9) small molecule antagonists: luciferase reporter qHTS assay (AID 1671198). Further: nearly all actives have a fitted effect of over 50% in size. Further: potency means the concentration at half of the fitted maximal effect. The gist of the method:
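P450-Glo proluciferin substrate with CYP2C9 enzyme; 10 min RT preincubation, then NADPH regeneration 1 h at 37C; luciferin detection reagent 20 min RT, luminescence in relative luminescence units.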

Assay [18] is described as follows: qHTS assay to identify small molecule agonists of the TGF-beta/Smad signaling pathway (AID 1346859; active means well fitted activation curve with a large enough effect in the signal ratio in the repeat runs, not every such curve was filed as active; the % refers to the signal ratio; further: series mostly up to about 77 µM). An outline of the steps:
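SBE-bla HEK 293T, 4,000 cells/well, plated o/n; cpd in DMSO, 5 hr, 37 C/5% CO2; B/G FRET substrate 2 hr RT; ex 405, em 460/530 nm.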

Assay [19] in a line: Caspase-3/7 induction in CHO-K1 cells by small molecules, qHTS cell viability counter screen (AID 1346979). Further: nearly all actives have a fitted effect of over 35% in size. Further: potency means the concentration at half of the fitted maximal effect. An outline of the steps:
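Cells (CHO-K1, wild type) are plated at 1,500 per well and incubated 5hr. Test compounds in DMSO are then pinned in, followed by 16hr at 37C and 5% CO2. Viability is read by CellTiter-Fluor fluorescence after 1hr.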

The target of assay [20] is Cytochrome P450 3A4 (Homo sapiens) (UniProt P08684). Description: Cytochrome P450 Family 3 Subfamily A Member 4 (CYP3A4) small molecule antagonists: luciferase reporter qHTS assay (AID 1671201). An outline of the steps:
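Compounds in DMSO were pin-transferred onto CYP3A4 enzyme-substrate mix and held 10 min at room temperature. NADPH regenerating solution started the reaction for 1 h; luciferin detection reagent stopped it, and luminescence was read after 20 min.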
On the % scale 0 is the no-effect control and ±100 the full control effect.

Cytochrome P450 2C9 (Homo sapiens), sequence (P11712 whole entry, looked up): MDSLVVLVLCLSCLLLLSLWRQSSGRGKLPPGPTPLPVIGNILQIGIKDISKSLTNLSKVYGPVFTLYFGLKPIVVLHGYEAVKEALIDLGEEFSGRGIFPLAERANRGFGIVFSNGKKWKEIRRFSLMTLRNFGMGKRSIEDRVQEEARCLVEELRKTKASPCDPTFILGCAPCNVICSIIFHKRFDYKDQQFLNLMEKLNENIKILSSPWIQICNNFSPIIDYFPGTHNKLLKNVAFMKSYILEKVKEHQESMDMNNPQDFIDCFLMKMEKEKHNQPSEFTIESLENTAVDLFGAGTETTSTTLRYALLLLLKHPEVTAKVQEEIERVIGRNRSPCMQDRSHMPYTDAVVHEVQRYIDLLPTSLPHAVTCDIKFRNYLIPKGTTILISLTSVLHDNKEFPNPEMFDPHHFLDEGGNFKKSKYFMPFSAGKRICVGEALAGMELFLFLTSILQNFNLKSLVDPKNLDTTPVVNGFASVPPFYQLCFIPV
Thyrotropin-releasing hormone receptor (Homo sapiens), sequence (P34981 whole entry, looked up): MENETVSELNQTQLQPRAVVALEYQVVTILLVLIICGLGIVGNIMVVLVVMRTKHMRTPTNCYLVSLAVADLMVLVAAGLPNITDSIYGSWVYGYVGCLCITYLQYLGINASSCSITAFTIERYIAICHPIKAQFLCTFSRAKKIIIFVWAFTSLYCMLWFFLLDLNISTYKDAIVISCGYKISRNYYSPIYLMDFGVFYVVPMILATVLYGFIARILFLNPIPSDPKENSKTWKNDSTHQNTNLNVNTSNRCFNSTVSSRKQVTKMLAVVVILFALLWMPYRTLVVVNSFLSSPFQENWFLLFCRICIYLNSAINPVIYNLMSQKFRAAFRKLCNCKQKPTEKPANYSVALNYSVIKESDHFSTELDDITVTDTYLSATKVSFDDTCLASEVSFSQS
Cytochrome P450 2C19 (Homo sapiens), sequence (P33261 whole entry, looked up): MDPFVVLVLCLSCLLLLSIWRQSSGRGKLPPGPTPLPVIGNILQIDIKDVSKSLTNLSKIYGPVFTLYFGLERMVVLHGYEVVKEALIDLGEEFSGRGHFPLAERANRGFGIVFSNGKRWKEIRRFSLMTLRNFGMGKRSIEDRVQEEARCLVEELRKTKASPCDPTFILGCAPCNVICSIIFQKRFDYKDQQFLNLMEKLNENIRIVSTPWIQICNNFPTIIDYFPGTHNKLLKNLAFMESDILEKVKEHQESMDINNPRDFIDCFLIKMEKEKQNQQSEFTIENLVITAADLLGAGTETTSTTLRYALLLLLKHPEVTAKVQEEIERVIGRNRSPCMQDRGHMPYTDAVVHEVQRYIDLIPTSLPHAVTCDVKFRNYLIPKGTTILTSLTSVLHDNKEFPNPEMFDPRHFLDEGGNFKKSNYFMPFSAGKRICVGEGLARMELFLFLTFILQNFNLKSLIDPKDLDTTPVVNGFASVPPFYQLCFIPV
Cytochrome P450 3A4 (Homo sapiens), sequence (P08684 whole entry, looked up): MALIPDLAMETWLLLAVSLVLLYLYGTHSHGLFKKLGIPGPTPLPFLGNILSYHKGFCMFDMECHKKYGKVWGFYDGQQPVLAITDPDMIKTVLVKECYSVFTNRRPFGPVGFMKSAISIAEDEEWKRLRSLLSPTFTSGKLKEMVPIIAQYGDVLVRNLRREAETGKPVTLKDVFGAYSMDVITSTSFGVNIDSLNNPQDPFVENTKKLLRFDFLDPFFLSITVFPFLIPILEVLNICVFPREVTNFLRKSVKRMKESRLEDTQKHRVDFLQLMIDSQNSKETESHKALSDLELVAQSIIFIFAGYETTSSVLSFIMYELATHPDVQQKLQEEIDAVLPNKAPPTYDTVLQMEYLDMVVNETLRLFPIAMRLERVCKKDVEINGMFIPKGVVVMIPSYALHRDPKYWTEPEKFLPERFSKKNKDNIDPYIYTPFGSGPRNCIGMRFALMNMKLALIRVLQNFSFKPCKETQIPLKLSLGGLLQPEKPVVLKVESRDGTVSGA

Turning to `O=C(O)c1cc(O)c(O)c(O)c1`, the Potency result in [1], in [2], in [3], in assay [4], in assay [7] and in assay [10] was “inactive” each time. The Potency result in assay [12], in assay [13] and in [14] was “inactive” each time. Moreover, the compound was classed as inactive in assay [5], in assay [8] and in assay [15]. Moreover, the Potency in assay [6] is 49 µM (active) and inactive; in assay [9], 43.7 µM (active). Moreover, the max activation in [11] is -1.49% (inactive).
As for `O=C(O)c1ccc2c(c1)C(=O)OC2=O`, the Potency result in [1], in assay [2], in assay [3], in assay [4], in assay [6] and in [7] was “inactive” throughout. In addition, the Potency entry in assay [9], in assay [10], in assay [16], in assay [17] and in assay [14] was “inactive” in each case. The call in assay [5], in [8] and in [15] was inactive.
As for `CCCCC(CC)COC(=O)C(C#N)=C(c1ccccc1)c1ccccc1` (stereo not drawn), the Potency entry in assay [2], in assay [3], in assay [4], in assay [6], in assay [7] and in [9] was “inactive” throughout. The compound was called inactive in assay [18], in assay [5], in [8] and in [15]. In addition, the Potency in assay [19] is 48.6 µM (active) and 18.8 µM (active); in assay [10], 13.7 µM (active) and 10.6 µM (active); in assay [12], 10 µM (active); in assay [16] it was 7.1 µM (active); in [17], 2.83 µM (active) and 3.09 µM (active); in [14], 31.7 µM (active).
As for `CC(C)CC(=O)CC(C)C`, the Potency entry in assay [1], in assay [2], in assay [3], in assay [6], in [7] and in assay [19] was “inactive” each time. The Potency result in assay [9], in assay [10], in assay [13], in [16], in [17] and in assay [14] was “inactive” in each case. For the same compound, the compound was classed as inactive in [8] and in assay [15].
Take `CCc1ccc(CCOc2ccc(CC3SC(=O)NC3=O)cc2)nc1` (stereo not drawn): the Potency result in assay [1], in assay [2], in assay [3], in assay [4], in [6] and in assay [9] was “inactive” each time. The Potency entry in [16] and in assay [14] was “inactive” in each case. In addition, the compound was classed as inactive in assay [5], in assay [8] and in assay [15]. Moreover, the max activation in assay [11] was -8.65% (inactive). In addition, the Potency in assay [17] was 31.7 µM (active) and 30.9 µM (active).
`c1c[nH]cn1`: the Potency entry in assay [1], in assay [2], in [3], in [4], in [6] and in assay [9] was “inactive” each time. Moreover, the Potency result in [10] and in [14] was “inactive” each time. For the same compound, the compound was called inactive in assay [5], in [8] and in [15]. For the same compound, in [16], the Potency is 84.4 µM (active).
As to `CC(C)(N)CO`, the Potency result in assay [1], in assay [2], in assay [3], in assay [4], in assay [6] and in [7] was “inactive” throughout. For the same compound, the Potency result in [9], in [17], in assay [14] and in assay [20] was “inactive” in each case. Also, the compound was classed as inactive in [5], in assay [8] and in [15]. For the same compound, the Potency in assay [10] is 60.9 µM (active) and inactive.
